mIDH1 inhibitor – inhibitors of human mutant IDH1 R132H; O75874; IDH1-R132H enzyme, NADPH consumption, diaphorase/resazurin fluorescence; Potency, µM (top dose mostly 76.6 µM), usual class: inhibitors; actives 0.093% (n = 390,000); also: nearly all actives have a fitted effect of over 65% in size
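IDH1-R132H (0.5 ug/mL dispensed) in pH 7.5 Tris buffer was preincubated 30 min with compound, then given a substrate mix of 0.016 mM NADPH and 2 mM alpha-KG for 80 min at room temperature; remaining NADPH was read by diaphorase/resazurin fluorescence.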
PKM2 activator – PKM2 (human) enzyme activation; Potency, µM (highest dose often 57.5 µM), most hits filed as activators; actives 0.34% (n = 260,000); purified PKM2, Kinase-Glo ATP luminescence, activation; response scale: 0% is enzyme alone, no compound; P14618; also: nearly all actives have a fitted effect of over 55% in size
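hPK-M2, >95% pure; 0.1 mM ADP / 0.5 mM PEP final; imidazole pH7.2 buffer w/ 7 mM MgCl2, 50 mM KCl; 1 h RT; Kinase-Glo lum. Intermediate enzyme activity for dual inhibitor/activator qHTS.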
GLS inhibitor – blocks human kidney-isoform glutaminase activity. O94925. GLS enzymatic activity, qHTS titration. Potency, µM (series often up to 45.5 µM), usual class: inhibitors. actives 0.21% (n = 410,000)
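hKGA; 45 mM KH2PO4 pH 8.2 + 0.02% Tween-20; cpd via pin tool; 1 mM Gln soln; GluOx/HRP/Amplex Red; RT 30 min; fluor. t0 & final.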
TrxR1 substrate – rat thioredoxin reductase 1 substrate activity; Potency, µM (top dose mostly 114 µM); purified TrxR1 substrate turnover, NADPH consumption readout; O89049; actives 0.01% (n = 390,000); also: nearly all actives have a fitted effect of over 50% in size
Target sequence (O89049 whole entry, looked up): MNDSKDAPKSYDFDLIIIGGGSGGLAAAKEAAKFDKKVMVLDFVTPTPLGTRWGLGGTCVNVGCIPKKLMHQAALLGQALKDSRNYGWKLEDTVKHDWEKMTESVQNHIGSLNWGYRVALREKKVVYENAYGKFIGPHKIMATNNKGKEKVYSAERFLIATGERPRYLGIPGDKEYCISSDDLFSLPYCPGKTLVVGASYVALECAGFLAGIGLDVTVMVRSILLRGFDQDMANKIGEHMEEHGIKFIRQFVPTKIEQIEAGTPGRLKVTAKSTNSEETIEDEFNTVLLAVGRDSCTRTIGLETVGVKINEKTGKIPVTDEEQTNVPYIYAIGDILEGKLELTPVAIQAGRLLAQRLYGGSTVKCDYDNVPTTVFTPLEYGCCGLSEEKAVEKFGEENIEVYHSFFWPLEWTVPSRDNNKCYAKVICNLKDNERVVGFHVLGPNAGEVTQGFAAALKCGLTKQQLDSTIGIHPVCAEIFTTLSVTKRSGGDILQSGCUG
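Rat TrxR1, dispensed at 90 nM, was prereduced with 400 uM NADPH (final) for 5 min at ~22 deg C, then incubated with compound 15 min before 400 uM selenite. A first-read NADPH fluorescence drop versus no-compound background flagged substrates.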
LDHA inh – LDHA (human) enzyme inhibition; P00338; purified LDHA, NADH/diaphorase-resazurin fluorescence; hits give low values; activity change, % (values are at about 110 or 230 µM); actives 0.15% (n = 480,000); in the data active = activity change below about -30%; inconclusive = mostly about -25% to -30%
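Remaining NADH was detected by diaphorase (0.133 mg/mL) converting 37 µM resazurin to fluorescent resorufin, read at 0 and 20 minutes. The preceding 5-minute room-temperature reaction used 2 nM LDHA, 0.2 mM sodium pyruvate and 0.06 mM NADH at pH 7.4.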
TrxR1 inh – inhibitors of rat thioredoxin reductase 1; Potency, µM (series often up to 114 µM), actives largely listed as inhibitors; AID 588453; O89049; recombinant rTrxR1, NADPH fluorescence consumption, selenite substrate; actives 1% (n = 390,000); also: nearly all actives have a fitted effect of over 65% in size
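Rat TrxR1 (90 nM in the dispensed reagent) was pre-reduced with 400 uM NADPH for 5 min at room temperature, then incubated with compound for 15 min. After 400 uM selenite was added, NADPH fluorescence (Ex 340/Em 450 nm) was followed for 8 min.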
HeLa viability – reduces HeLa cell viability in PKM2 activator counter-screen | shares compounds with PKM2 activator | HeLa viability, CellTiter-Glo ATP luminescence, 24 h | activity change, negative = cytotoxicity, % at 57.5 µM | 230 tested, under 10 active | AID 1898
Each line names hits and unclear results; the compound was inactive in the other large screens (follow-up assays come after a bar, where shown). Shown are actives, neighbours in structure and some others; about 1.4% of the full set was active somewhere. Unless noted, calls follow the shape of the dose curve; as a rule, active = well fitted curve in the direction sought with a large enough effect; inconclusive = small, poorly fitted or top-dose-only effect, or another doubt; inactive = no such curve, though single readings can be large; an effect the other way counts as inactive or inconclusive.

O=C(CSc1nnc2c(Cl)cc(C(F)(F)F)cn12)c1ccc(Br)cc1	none (no result: mIDH1 inhibitor, PKM2 activator, GLS inhibitor, TrxR1 substrate, TrxR1 inh)
Cc1cc2c(s1)c1cnn(Cc3ccc(-c4ccccc4)cc3)c(=O)c1n2C	none (no result: mIDH1 inhibitor, PKM2 activator, GLS inhibitor, TrxR1 substrate, TrxR1 inh) | HeLa viability inactive
O=S(=O)(NCCCCNS(=O)(=O)c1c(F)cccc1F)c1ccc2c(c1)OCCO2	none (no result: mIDH1 inhibitor, PKM2 activator) | HeLa viability inactive
Cc1nc(-c2ccncc2)[nH]c(=O)c1CC(=O)N(C)C1CCCCC1	none (no result: mIDH1 inhibitor, PKM2 activator, GLS inhibitor, TrxR1 substrate, TrxR1 inh)
CCC12CN3CC(CC)(CN(C1)C3c1ccco1)C2=O (stereo not given)	none (no result: mIDH1 inhibitor, PKM2 activator, GLS inhibitor, TrxR1 substrate, TrxR1 inh)
O=S(=O)(c1ccc2c(c1)OCCO2)N1CCN(S(=O)(=O)c2ccc3c(c2)OCCO3)CC1	none (no result: mIDH1 inhibitor, PKM2 activator, GLS inhibitor, TrxR1 substrate, TrxR1 inh) | HeLa viability inactive
Cc1ccc(CCC(=O)Nc2nccs2)o1	PKM2 activator 20µM | HeLa viability inactive
C[C@@H]1CN(S(=O)(=O)c2c(F)cccc2F)CCN1S(=O)(=O)c1ccc2c(c1)OCCO2	none (no result: mIDH1 inhibitor, PKM2 activator) | HeLa viability inconclusive
COc1ccc(C(CC(=O)NCc2cccnc2)Sc2n[nH]c(-c3ccc(F)cc3)n2)cc1 (stereo not given)	none (no result: mIDH1 inhibitor, PKM2 activator, GLS inhibitor, TrxR1 substrate, TrxR1 inh)
O=S(=O)(NC1CCC(NS(=O)(=O)c2c(F)cccc2F)CC1)c1ccc2c(c1)OCCO2 (stereo not given)	none (no result: mIDH1 inhibitor, PKM2 activator) | HeLa viability inactive
Cc1nc(CC#N)n[nH]1	none (no result: mIDH1 inhibitor, PKM2 activator, GLS inhibitor, TrxR1 substrate, TrxR1 inh)
COc1ccc(Br)cc1S(=O)(=O)Nc1ncccc1C	PKM2 activator 6.3µM | HeLa viability inactive
O=S(=O)(NCC1CCC(NS(=O)(=O)c2c(F)cccc2F)CC1)c1ccc2c(c1)OCCO2 (stereo not given)	none (no result: mIDH1 inhibitor, PKM2 activator)
COc1ccc(C2c3c(ncn(Cc4ccco4)c3=N)Oc3ccc4ccccc4c32)cc1 (stereo not given)	PKM2 activator inconclusive
CCNc1nc(NCC)nc(Oc2ccc(N)cc2)n1	PKM2 activator 2.5µM | HeLa viability inactive
CNc1nnc(SCc2cccc(C#N)c2)s1	none (no result: mIDH1 inhibitor, PKM2 activator, GLS inhibitor, TrxR1 substrate, TrxR1 inh)
COc1cc(/C=N/N2C(=O)CSC2=S)cc(Br)c1O	GLS inhibitor inconclusive
CCc1nnc(NC(=O)CSc2nnc(-c3ccc(NS(=O)(=O)c4ccccc4)cc3)o2)s1	PKM2 activator 0.79µM | HeLa viability inactive
CS(=O)(=O)c1ccc(C(=O)OCC(=O)N2CCN(CCC3CCCCC3)CC2)cc1[N+](=O)[O-]	none (no result: mIDH1 inhibitor, PKM2 activator, TrxR1 substrate, TrxR1 inh)
Cc1cc2c(s1)c1cnn(Cc3ccc(Cl)cc3)c(=O)c1n2C	none (no result: mIDH1 inhibitor, PKM2 activator, GLS inhibitor, TrxR1 substrate, TrxR1 inh) | HeLa viability inactive
CC(Sc1ncc(C#N)c(N)n1)C(=O)Nc1ccccc1 (stereo not given)	PKM2 activator 4.5µM | HeLa viability inactive
CC(=O)N(c1ccccc1)C1SC(=O)N(c2ccccc2)C1=O (stereo not given)	PKM2 activator 0.56µM | HeLa viability inactive
O=S(=O)(NCCNS(=O)(=O)c1c(F)cccc1F)c1ccc2c(c1)OCCO2	none (no result: mIDH1 inhibitor, PKM2 activator) | HeLa viability inactive
N#CC(C#N)=C1c2cc(S(N)(=O)=O)ccc2-c2ccc(S(N)(=O)=O)cc21	PKM2 activator 0.71µM, TrxR1 inh 10µM | HeLa viability inactive
O=S(=O)(c1ccc2c(c1)OCCO2)N1CCN(S(=O)(=O)c2ccccc2F)CC1	none (no result: mIDH1 inhibitor, PKM2 activator, GLS inhibitor, TrxR1 substrate, TrxR1 inh) | HeLa viability inactive
O=S(=O)(c1ccc2c(c1)OCCO2)N1CCN(S(=O)(=O)c2c(F)ccc(O)c2F)CC1	none (no result: mIDH1 inhibitor, PKM2 activator, GLS inhibitor, TrxR1 substrate, TrxR1 inh) | HeLa viability inactive
CCn1c(C)nc2cc(C(=O)N/N=C/c3ccc(O)c(O)c3O)ccc21	PKM2 activator 3.2µM, GLS inhibitor inconclusive | HeLa viability inactive
O=S(=O)(NC1CCN(S(=O)(=O)c2ccc3c(c2)OCCO3)C1)c1c(F)cccc1F (stereo not given)	none (no result: mIDH1 inhibitor, PKM2 activator) | HeLa viability inactive
COc1cccc(NC(=O)CSc2nnc(-c3ccc(C)cc3)c(=O)[nH]2)c1	none (no result: mIDH1 inhibitor, PKM2 activator, GLS inhibitor, TrxR1 substrate, TrxR1 inh)
COc1cccc2cc(-c3cc(=O)oc4cc(O)ccc34)c(=O)oc12	none (no result: mIDH1 inhibitor, PKM2 activator, GLS inhibitor, TrxR1 substrate, TrxR1 inh)
